Reference: PubChem BioAssay (Tox21)
Values joined by “and” are separate entries in the source; they are usually repeats but may differ in a detail not shown here. Equal values may be shown once. Inconclusive results are not listed. Entries that show only a call come without a potency. The source holds several records for some structures; these can differ, active in one and inactive in another. Active and inactive are the calls of the source. Unless noted, calls come from the whole dose curve; as a rule, active = well fitted curve in the direction sought with a large enough effect in the repeat runs; inconclusive = weak or mixed curves; inactive = no such curve, though single readings can be large; an effect the other way counts as inactive or inconclusive.

Assays:
[1] = qHTS assay to identify small molecule antagonists of the estrogen related receptor (ERR) signaling pathway from Tox21 library - cell viability counter screen (AID 1224834); note: nearly all actives have a fitted effect of over 30% in size; note: potency is the fitted concentration of half-maximal effect
In short: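 Fluorescence from CellTiter-Fluor gives the viability read-out, taken 30 min after reagent addition. Before that, ERR cells seeded 6 h earlier were incubated with compounds for 17.5 h at 37 C.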

[2] = target: Luciferin 4-monooxygenase (Photinus pyralis) (UniProt P08659); assay: qHTS assay to identify small molecule inhibitors of firefly luciferase (AID 1224835); note: nearly all actives have a fitted effect of over 25% in size
Luciferin 4-monooxygenase (Photinus pyralis), sequence (P08659 whole entry, looked up): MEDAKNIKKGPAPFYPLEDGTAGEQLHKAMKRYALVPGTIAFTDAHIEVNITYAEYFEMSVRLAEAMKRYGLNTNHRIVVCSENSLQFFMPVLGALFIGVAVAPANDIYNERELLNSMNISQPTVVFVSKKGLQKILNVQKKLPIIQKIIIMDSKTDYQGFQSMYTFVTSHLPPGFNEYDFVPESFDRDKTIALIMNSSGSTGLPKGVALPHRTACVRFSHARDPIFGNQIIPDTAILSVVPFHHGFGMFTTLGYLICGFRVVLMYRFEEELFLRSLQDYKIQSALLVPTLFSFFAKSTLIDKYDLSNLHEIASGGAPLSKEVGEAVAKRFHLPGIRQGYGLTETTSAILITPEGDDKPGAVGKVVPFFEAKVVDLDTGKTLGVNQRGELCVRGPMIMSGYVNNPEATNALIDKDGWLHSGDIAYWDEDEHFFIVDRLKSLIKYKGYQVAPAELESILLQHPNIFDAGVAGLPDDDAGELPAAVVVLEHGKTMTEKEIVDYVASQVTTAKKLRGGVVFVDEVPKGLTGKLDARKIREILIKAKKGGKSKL
In short: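 Quantitative HTS format; KM concentrations of both substrates. Purified P. pyralis FLuc activity quantified from luminescence images.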

[3] = qHTS assay to identify small molecule agonists of the constitutive androstane receptor (CAR) signaling pathway - cell viability counter screen (AID 1224836); note: nearly all actives have a fitted effect of over 45% in size
In short: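 Multiplexed viability check: HepG2-CYP2B6-hCAR cells, 15-point compound dosing, 0.75 uM PK11195 final, 23 h at 37 C, CellTiter-Fluor fluorescence.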

[4] = qHTS assay to identify small molecule antagonists of the constitutive androstane receptor (CAR) signaling pathway - cell viability counter screen (AID 1224837); note: nearly all actives have a fitted effect of over 45% in size
In short: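 HepG2-CYP2B6-hCAR cells, 2500/well, 4 hr pre-incubation; compound titration, 15 conc.; CITCO 50 nM final; 23 hr, 37 C/5% CO2; CellTiter-Fluor, fluorescence intensity.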

[5] = qHTS assay to identify small molecule antagonists of the estrogen related receptor signaling pathway with the pleiotropic PPARgamma coactivator (PGC) from Tox21 10K library - cell viability counter screen (AID 1224840; active = well fitted cell-killing curve with a large enough effect in the repeat runs, not every such curve was filed as active; note: nearly all actives have a fitted effect of over 40% in size; note: potency is the fitted concentration of half-maximal effect)
In short: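 PGC/ERR cells, 2,000/well; 6 h pre-incubation 37 C/5% CO2; cpd in DMSO via pin tool; 17.5 h 37 C; CellTiter-Fluor, 30 min; fluorescence.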

[6] = qHTS assay to identify small molecule agonists of the hypoxia (HIF-1) signaling pathway - cell viability counter screen (AID 1224844; calls by dose curve; note: nearly all actives have a fitted effect of over 50% in size)
In short: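 ME-180 HRE-bla cells, 2,000/well, 0.5% dialyzed FBS; 5 hr settle, 17 hr compound at 37C/5% CO2; CCF4-AM reporter read first, then CellTiter-Glo luminescence after 30 min RT.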

[7] = qHTS assay to identify small molecule agonists of H2AX (AID 1224845; active = well fitted activation curve with a large enough effect in the signal ratio in the repeat runs, not every such curve was filed as active; the % refers to the signal ratio)
In short: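 Wild-type CHO-K1 cells plated overnight, then exposed 3 hr at 37C to compounds at 15 concentrations (0.76% DMSO). Lysed, then HTRF anti-pH2AX(S139)-cryptate/anti-H2AX-d2 detection after 24 hr at room temperature; emissions 665 and 620 nm.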

[8] = qHTS assay to identify small molecule agonists of the hypoxia (HIF-1) signaling pathway (AID 1224846; active = well fitted activation curve with a large enough effect in the signal ratio in the repeat runs, not every such curve was filed as active; the % refers to the signal ratio)
In short: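 Cell line: CellSensor HRE-bla ME-180; 2,000 cells/well; 0.5% dialyzed FBS; 5 h preincubation; DMSO compound pin transfer; 17 h, 37C, 5% CO2; CCF4-AM added; bla FRET signal scored for activation.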

[9] = qHTS assay to identify small molecule agonists of H2AX - cell viability counter screen (AID 1224847; calls by dose curve; note: nearly all actives have a fitted effect of over 30% in size; note: potency is the fitted concentration of half-maximal effect)
In short: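 After overnight plating of 1000 CHO-K1 cells per well, a 15-concentration compound series was applied for 3 hr at 37C. Luminescence from CellTiter-Glo, read following 30 min at room temperature, reflected cell viability.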

[10] = qHTS RealTime-Glo MT Cell Viability Assay in HepG2 cells - 24 hour (AID 1224867); note: nearly all actives have a fitted effect of over 50% in size
In short: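 Cell number in HepG2 cultures estimated from NanoLuc luminescence generated by metabolic reduction of a prosubstrate by living cells. The homogeneous, nonlytic format allowed repeated reads at 0, 8, 16, 24, 32 and 40 h of compound exposure.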

[11] = qHTS RealTime-Glo MT Cell Viability Assay in HEK293 cells - 32 hour (AID 1224868); note: nearly all actives have a fitted effect of over 50% in size; note: potency is the fitted concentration of half-maximal effect
In short: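 Homogeneous bioluminescent viability format in HEK293 cells (600 cells/well). Following 5 h at 37 C/5% CO2, 23 nL compound was pintooled; the signal was measured repeatedly during 40 h incubation.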

[12] = A CellTox Green Cytotoxicity Assay to monitor cytotoxicity in HEK293 cells - 0 hour (AID 1224869); note: nearly all actives have a fitted effect of over 50% in size
In short: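 Nonlytic real-time cytotoxicity: HEK293 + CellTox Green reagent plated, 5 h preincubation, pintool compound addition (23 nL in DMSO), 37 C for 40 h, fluorescence measured at successive time points.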

[13] = qHTS RealTime-Glo MT Cell Viability Assay in HepG2 cells - 40 hour (AID 1224870); note: nearly all actives have a fitted effect of over 50% in size
In short: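 HepG2 cells mixed with RealTime-Glo MT reagents (NanoLuc plus cell-permeant prosubstrate) were seeded at 600 cells/well, incubated 5 h at 37 C/5% CO2, then pinned with compounds in DMSO; nonlytic luminescence tracked viability during 40 h treatment.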

[14] = target: Nuclear receptor subfamily 1 group I member 3 (Homo sapiens) (UniProt Q14994); assay: qHTS assay to identify small molecule antagonists of the constitutive androstane receptor (CAR) signaling pathway (AID 1224838);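 note: HepG2 cells stably expressing hCAR with CYP2B6 luciferase reporter stimulated by CITCO; nearly all actives have a fitted effect of over 40% in size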; note: potency is the fitted concentration of half-maximal effect
Nuclear receptor subfamily 1 group I member 3 (Homo sapiens), sequence (Q14994 whole entry, looked up): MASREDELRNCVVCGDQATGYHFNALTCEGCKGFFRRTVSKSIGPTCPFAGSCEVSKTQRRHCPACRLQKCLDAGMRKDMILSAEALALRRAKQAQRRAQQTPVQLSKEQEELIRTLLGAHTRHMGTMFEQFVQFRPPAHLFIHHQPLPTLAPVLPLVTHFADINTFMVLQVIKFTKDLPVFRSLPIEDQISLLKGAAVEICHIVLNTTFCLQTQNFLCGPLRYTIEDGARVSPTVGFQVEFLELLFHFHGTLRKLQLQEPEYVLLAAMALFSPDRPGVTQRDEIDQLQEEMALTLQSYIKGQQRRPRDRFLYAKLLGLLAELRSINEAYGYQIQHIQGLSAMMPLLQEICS
In short: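 HepG2-CYP2B6-hCAR cells; 4 h pre-incubation; cpd (15 conc) + CITCO 50 nM final; 24 h, 37 C/5% CO2; ONE-Glo, luminescence.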

[15] = qHTS assay to identify small molecule antagonists of the estrogen related receptor signaling pathway with the pleiotropic PPARgamma coactivator (PGC) from Tox21 10K library (AID 1224841; call rule not given here)
In short: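 PGC/ERR cell line, 2,000 cells/well; 6 h pre-incubation 37 C/5% CO2; compounds (DMSO) pinned in; 18 h, 37 C; One-Glo, 30 min RT; luminescence.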

[16] = qHTS assay to identify small molecule agonists of the estrogen related receptor signaling pathway with the pleiotropic PPARgamma coactivator (PGC) from Tox21 10K library (AID 1224842); note: nearly all actives have a fitted effect of over 15% in size; note: potency is the fitted concentration of half-maximal effect
In short: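 PGC/ERR reporter cells (NTP line) were seeded 2,000 per well, rested 6 h at 37 C/5% CO2, then pin-dosed with compounds in DMSO for 18 h at 37 C; luciferase read by One-Glo luminescence after 30 min at room temperature.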

[17] = target: Thyrotropin receptor (Homo sapiens) (UniProt P16473); assay: qHTS assay to identify small molecule agonists of the thyroid stimulating hormone receptor (TSHR) signaling pathway (AID 1224843; calls by dose curve; note: nearly all actives have a fitted effect of over 45% in size)
Thyrotropin receptor (Homo sapiens), sequence (P16473 whole entry, looked up): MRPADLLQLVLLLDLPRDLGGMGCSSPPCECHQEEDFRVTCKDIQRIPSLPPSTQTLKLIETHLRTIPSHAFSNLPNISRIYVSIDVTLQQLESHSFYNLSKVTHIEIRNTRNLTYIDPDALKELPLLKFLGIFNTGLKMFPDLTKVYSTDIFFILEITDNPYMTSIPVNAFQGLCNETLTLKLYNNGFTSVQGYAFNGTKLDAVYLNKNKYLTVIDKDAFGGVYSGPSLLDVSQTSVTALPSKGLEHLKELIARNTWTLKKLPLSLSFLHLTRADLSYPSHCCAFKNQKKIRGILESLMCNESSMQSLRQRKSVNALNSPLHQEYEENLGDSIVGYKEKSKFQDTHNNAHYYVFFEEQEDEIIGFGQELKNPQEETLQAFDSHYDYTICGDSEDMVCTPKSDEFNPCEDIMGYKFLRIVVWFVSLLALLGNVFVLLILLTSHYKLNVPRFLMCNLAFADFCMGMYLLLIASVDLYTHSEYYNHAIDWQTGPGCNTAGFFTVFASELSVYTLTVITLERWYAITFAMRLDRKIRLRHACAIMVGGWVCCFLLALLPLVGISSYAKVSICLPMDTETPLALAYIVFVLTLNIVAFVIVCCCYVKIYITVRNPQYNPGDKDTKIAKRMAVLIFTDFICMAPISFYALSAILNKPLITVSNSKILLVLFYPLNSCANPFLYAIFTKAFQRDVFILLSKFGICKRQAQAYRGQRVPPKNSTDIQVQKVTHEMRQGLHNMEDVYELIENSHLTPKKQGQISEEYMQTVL
In short: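 Cell line HEK293 with TSHR; density 800/well. Exposure 30 min RT. Readout HTRF cAMP (cAMP-d2/anti-cAMP-cryptate), 1 h RT before reading.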

[18] = qHTS assay to identify small molecule antagonists of the estrogen related receptor (ERR) signaling pathway from Tox21 library (AID 1224848); note: nearly all actives have a fitted effect of over 50% in size; note: potency is the fitted concentration of half-maximal effect
In short: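 Screening used an ERR reporter line supplied by NTP, exposed for 18 h at 37 C to library compounds delivered in DMSO. Signal was luciferase luminescence developed with ONE-Glo at room temperature for 30 min.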

[19] = qHTS assay to identify small molecule agonists of the estrogen related receptor (ERR) signaling pathway from Tox21 library (AID 1224849; calls by dose curve; note: nearly all actives have a fitted effect of over 15% in size); details: ERR reporter cell line, ONE-Glo luciferase, 18 h; at 92.4 µM (top of the series) unless noted
In short: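 ERR cells, 6 h pre-incubation 37 C/5% CO2; cpd in DMSO pinned; 18 h 37 C; ONE-Glo added, 30 min RT; luminescence read. Agonist mode, qHTS.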

[20] = target: Nuclear receptor subfamily 1 group I member 3 (Homo sapiens) (UniProt Q14994); assay: qHTS assay to identify small molecule agonists of the constitutive androstane receptor (CAR) signaling pathway (AID 1224839);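 note: HepG2 cells stably carrying human CAR and a CYP2B6 luciferase reporter; nearly all actives have a fitted effect of over 15% in size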
In short: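 Using human hepatoma HepG2 cells engineered with hCAR and a CYP2B6-2.2kb reporter, 15-concentration compound series were incubated 24 h alongside PK11195 at 0.75 uM final, with luminescence quantified afterwards.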

Row | SMILES | Potency [1] | Potency [2] | Potency [3] | Potency [4] | Potency [5] | Potency [6] | outcome [7] | outcome [8] | Potency [9] | Potency [10] | Potency [11] | outcome [12] | Potency [13] | Potency [14] | Potency [15] | Potency [16] | Potency [17] | Potency [18] | activity change, positive = activation [19] | Potency [20]
1 | OCC(Cl)CCl (configuration not stated) | inactive | inactive | inactive | inactive | inactive | inactive | inactive | inactive | inactive | inactive | inactive | inactive | inactive | – | – | – | – | – | – | –
2 | Cc1ccc(-c2nc3ccc(C)cn3c2CC(=O)N(C)C)cc1 | inactive | – | inactive | inactive | inactive | inactive | – | inactive | inactive | inactive | – | inactive | inactive | inactive | inactive | 10.6 µM (active) | inactive | inactive | 37.3% [at 42.5 µM] (active) | –
3 | COP(=O)(OC)O/C(C)=C/C(=O)N(C)C | inactive | inactive | inactive | inactive | – | inactive | inactive | inactive | inactive | inactive | inactive | inactive | inactive | – | inactive | inactive | inactive | inactive | -0.44% (inactive) | –
4 | C[C@H](CN1CCOCC1)C(C(=O)N1CCCC1)(c1ccccc1)c1ccccc1 | inactive | inactive | inactive | – | inactive | inactive | inactive | inactive | inactive | inactive | – | inactive | inactive | – | – | inactive | – | 66.3 µM (active) | -33.1% (inactive) | –
5 | O=C(Cl)/C=C/C(=O)Cl | inactive | – | inactive | inactive | – | inactive | – | inactive | inactive | inactive | – | inactive | inactive | – | – | inactive | – | inactive | -12% (inactive) | –
6 | CON(C)C(=O)Nc1ccc(Br)cc1 | – | inactive | inactive | inactive | inactive | inactive | inactive | inactive | inactive | inactive | inactive | inactive | inactive | – | – | – | inactive | – | – | –
7 | CCCCCCCCSC(=O)Oc1cc(Cl)nnc1-c1ccccc1 | inactive | inactive | inactive | inactive | inactive | inactive | inactive | inactive | – | inactive | inactive | inactive | inactive | – | – | – | – | – | – | –
8 | O=C1CCCCC1Cl (configuration not stated) | inactive | inactive | inactive | inactive | – | inactive | inactive | inactive | inactive | inactive | inactive | inactive | inactive | – | – | – | inactive | – | – | –
9 | C=C1CC[C@@]2(O)[C@H]3Cc4ccc(O)c5c4[C@@]2(CCN3CC2CC2)[C@H]1O5 | inactive | inactive | inactive | inactive | – | inactive | – | – | inactive | inactive | inactive | inactive | inactive | – | inactive | inactive | inactive | inactive | 8.21% [at 42.5 µM] (inactive) | –
10 | CC(C)[C@]12CC(=O)[C@H](C)[C@H]1C2 | inactive | inactive | inactive | inactive | – | inactive | inactive | inactive | inactive | inactive | inactive | inactive | inactive | – | – | – | inactive | – | – | –
11 | CC(C)(N)Cc1ccc(Cl)cc1 | – | inactive | inactive | inactive | inactive | inactive | – | inactive | inactive | inactive | inactive | inactive | inactive | – | – | – | inactive | – | – | inactive
12 | O=C(O)C(F)(F)C(F)(F)C(F)(F)C(F)(F)C(F)(F)C(F)(F)F | inactive | – | inactive | inactive | inactive | – | inactive | inactive | inactive | inactive | inactive | inactive | inactive | inactive | – | – | inactive | – | – | inactive
13 | C[C@H]1CCCC(=O)CCC/C=C/c2cc(O)cc(O)c2C(=O)O1 | 26.3 µM (active) and 17.8 µM (active) | inactive | – | – | 23.4 µM (active) | inactive | – | inactive | 86.5 µM (active) and inactive | inactive | 21.1 µM (active) | inactive | inactive | 20.9 µM (active) | – | – | – | – | – | inactive
14 | O=[N+]([O-])c1cccc(CCl)c1 | inactive | – | inactive | inactive | inactive | inactive | inactive | inactive | inactive | inactive | inactive | inactive | inactive | – | – | – | inactive | inactive | -0.166% (inactive) | –
